Shown are actives, neighbours in structure and some others; about 5.7% of the full set was active somewhere.
GRIN3A LBD mod = modulators (binders) of human NR3A ligand-binding domain. NR3A LBD differential scanning fluorimetry, Tm shift; 0% = protein alone, 100% = glycine-bound protein. hit rate 2.5% among 340,000. Tm shift relative to glycine control, % at 25 µM;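 active = melting temperature shift of at least 10% of the positive control shift, at one fixed dose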
FAS TE block = inhibitors of human fatty acid synthase thioesterase domain | P49327 | recombinant FAS-TE, OMFH fluorogenic substrate, fluorescence endpoint | inhibition, % at 15 µM | hit rate 0.67% among 360,000;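 active = compounds whose normalised, plate-corrected inhibition of enzyme fluorescence in the single-dose primary screen is 50% or more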
rCAG binder = binds r(CAG) RNA repeats. r(CAG) RNA repeat, TO-PRO-1 dye displacement fluorescence. inhibition, % at 3 µM. hit rate 1.3% among 370,000;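 active = inhibition above the plate cutoff, the mean of all test compounds on that plate plus 3 SD, cut at about 35% in these data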;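 also: higher means more dye released from RNA so lower well fluorescence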
Myeloid diff 2 = promotes myeloid progenitor differentiation; ER-HoxA9 myeloid progenitors, lysozyme-GFP differentiation, flow cytometry; calls only at 10 µM; hit rate 1% among 360,000;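 active = normalized GFP-positive differentiation at or above the plate's own cutoff, the solvent-only control mean plus 3 SD; inconclusive = no clear call, values can overlap the other calls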;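 also: cells exposed to compound for four days before flow analysis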
MPTP inh = inhibitors of mitochondrial permeability transition pore; isolated mouse mitochondria, Ca2+ swelling absorbance, 30 min; inhibition, % at 10 µM; hit rate 1.4% among 360,000;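 active = inhibition of 50% or more, scaled per plate between neutral and stimulator controls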
Of the large screens only hits and unclear results are named; the others gave an inactive call.

CCOC(=O)C1(C)CCCN1C(=O)c1ccc(OC)c(F)c1 (stereo not given)	none (no result: GRIN3A LBD mod)
CC(=O)Nc1ccc(NC(=O)Nc2ccccc2)cc1	GRIN3A LBD mod 19
O=Cc1cc2ccccc2nc1SCCCF	Myeloid diff 2 active
CC1=NN(c2ccccc2)C(=O)/C1=C/c1ccc(-c2ccc(C)c(C(=O)O)c2)o1	GRIN3A LBD mod 10.5 (no result: FAS TE block, Myeloid diff 2, MPTP inh)
COc1cc2oc(=O)cc(-c3ccc(-c4ccc(C(F)(F)F)cc4)cc3)c2c(OC)c1OC	none (no result: rCAG binder)
Cn1cccc1/C=C1\SC(=S)N(NC(=O)c2ccccc2O)C1=O	none
COc1cc(/C=N/NC(=O)c2ccncc2)ccc1OCC(=O)Nc1ccccc1	none
Cc1ccc(S(=O)(=O)Nc2nc3ccccc3nc2NCC2CCCO2)cc1C (stereo not given)	rCAG binder 42
O=c1ccnc(SCCc2ccc([N+](=O)[O-])cc2)[nH]1	none
NC1=NC(c2ccc(Cl)cc2)C(C(=O)c2ccccc2)N1 (stereo not given)	none
N#CC(C#N)=c1ccc2c(c1)NC1(CCCCC1)N=2	Myeloid diff 2 active
CCCC[C@H]1C2CC(OC(=O)Nc3ccc(Cl)cc3)C(C2)[C@H]2CCCCN21 (stereo not given in full)	none (no result: GRIN3A LBD mod, FAS TE block, Myeloid diff 2, MPTP inh)
CC(NC(=O)/C(C#N)=C1\N=C(NC(=O)c2cccs2)c2ccccc21)c1ccccc1 (stereo not given)	Myeloid diff 2 active
Cc1c([N+](=O)[O-])cc(C(=O)Nc2ccc3ncccc3c2)cc1[N+](=O)[O-]	none (no result: Myeloid diff 2)
Nc1ccccc1Sc1nc2ccccc2[nH]1	GRIN3A LBD mod 10.2
CC(=O)Nc1ccc(NC(=O)Nc2cc(C)cc(C)c2)cc1	GRIN3A LBD mod 29
Cc1ccc(NC(=O)c2cc(-c3cc(C)c(C)cc3O)n[nH]2)cc1C	GRIN3A LBD mod 33
COc1ccc(-c2cn[nH]c2-c2ccc(O)cc2O)cc1	none
Cc1ccc(C(=O)C=Cc2cccc(C)c2)cc1	none
CCOc1cc(C(N)=O)cc(Cl)c1OCc1ccccc1	none
COc1ccc(/C=N/Nc2nccnc2Cl)cc1	GRIN3A LBD mod 12
CCc1ccc(CCNC(=O)OC2CC3CC2[C@H]2CCCCN2[C@H]3Cc2ccccc2)cc1 (stereo not given in full)	none (no result: GRIN3A LBD mod, FAS TE block, Myeloid diff 2, MPTP inh)
Cc1ccc(NC(=O)CSCC(=O)Nc2nnc(C)s2)cc1	none
CCCCCCC[C@@H](C/C=C/CCC(=O)O)OC	none
O=C(CNc1cccc2ccccc12)N/N=C/c1ccc[nH]1	none
O=S(=O)(NCc1cn2ccsc2n1)c1ccc(Oc2ccccc2)cc1	Myeloid diff 2 active
COc1ccc(NC(=O)NCCCN2CCN(c3ccc(F)cc3)CC2)cc1OC	none (no result: GRIN3A LBD mod, FAS TE block, Myeloid diff 2, MPTP inh)
NC(=O)CC1(CC(=O)O)CCCCC1	GRIN3A LBD mod 12.7
CCOC(=O)N1CCN(C(=O)c2ccc3c(=O)n(Cc4ccccc4)c(=S)[nH]c3c2)CC1	none
O=c1[nH]c(/C=C/c2ccccc2F)nc2ccccc12	GRIN3A LBD mod 38.5, Myeloid diff 2 inconclusive
O=C(CCN1N=C(c2ccccc2)CCC1=O)NCC1COc2ccccc2O1 (stereo not given)	none
COc1cc(C(=O)NCC(=O)N/N=C/c2ccc(-c3ccc([N+](=O)[O-])cc3)o2)cc(OC)c1OC	GRIN3A LBD mod 14 (no result: Myeloid diff 2)
O=C(C(=O)N1CCN(S(=O)(=O)c2cccc(C(F)(F)F)c2)CC1)c1cccc(C(F)(F)F)c1	none (no result: GRIN3A LBD mod, FAS TE block, Myeloid diff 2, MPTP inh)
COc1ccc(-c2cc(-c3cc(C)ccc3O)[nH]n2)cc1	GRIN3A LBD mod 14
CCOC(=O)[C@]12CCC=C1N(Cc1ccccc1)C(=O)[C@H](CC(=O)NCCCN1CCCC1=O)C2	none (no result: GRIN3A LBD mod)
Cc1cc(Cl)ccc1OCC(=O)OCC(=O)Nc1ccc(F)c([N+](=O)[O-])c1	GRIN3A LBD mod 25.7
Cc1onc(-c2c(Cl)cccc2Cl)c1C(=O)NCCc1ccc(S(N)(=O)=O)cc1	none
C[C@H]1CN=C(N(C)C)N1CC1CCCCC1	none
CCN(C[C@H]1N[C@@](CC)(C(=O)OC)[C@H]2C(=O)N(Cc3ccccc3)C(=O)[C@@H]12)C(=O)Nc1ccc(C)cc1	Myeloid diff 2 active
O=C(Nc1nc2ccc(F)cc2s1)c1cccc(S(=O)(=O)N2CCc3ccccc32)c1	GRIN3A LBD mod 14
O=C(NC(Cc1c[nH]c2ccccc12)C(=O)O)c1ccc(Br)cc1 (stereo not given)	none
O=[N+]([O-])c1ccccc1/C=C/C=N/n1c(-c2cc(-c3ccccc3)n[nH]2)n[nH]c1=S	none
O=C(NC1CCCC1)c1nc(-c2ccco2)oc1-c1ccccc1	rCAG binder 35 (no result: GRIN3A LBD mod, FAS TE block)
FC(F)Oc1ccccc1NC(=S)Nc1cccnc1	none
